# The panel holds about 83,000 compounds, 20% with a hit somewhere; the sample as a whole holds those more often.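 Method: cells in 96-well plates; compound added at one concentration; 48 h incubation; percent growth measured; values under 10 scored active.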 Values without a mark were called inactive. The source made the active and inactive calls.
# Tested on: HS 578T breast
# Experiment: NCI-60 one-dose screen, 48 h (100 = growth as untreated, 0 = no growth, -100 = all killed)
# Conditions: 10 µM
# Protocol: Growth inhibition of the HS 578T human tumor cell line is measured as a screen for anti-cancer activity. Cells are grown in 96 well plates and exposed to the test compound for 48 hours. Compounds are tested at a single concentration, which is 10^-5 M for most compounds. The reported endpoint is percent growth (GI% or GIPRCNT), where numbers from 0 - 100% represent growth inhibition, and numbers from -100% - 0 represent cell death. For example, a value of 40 represents 60% growth inhibition. A value of 0 means no net growth occurred over the course of the experiment. A value of -40 indicates 40% of cells at the beginning of the experiment died by the end of the experiment. A value of -100 means all cells are dead at the end of the experiment.
# NCI-60 Human Tumor Cell Lines Screen was performed using the standard one-dose NCI protocol, which is described in more detail at https://dtp.cancer.gov/discovery_development/nci-60/default.htm.
# Compounds with GIPRCNT values below 10 were considered active. Activity score was based on GIPRCNT using the following formula: […]
# Score is 0 for GIPRCNT values of 100 or above, 50 for GIPRCNT values of 0, and 100 for GIPRCNT values of -100.
row,SMILES,growth
1,C=CCn1c(C)nc2cc(Nc3nc(N4CCOCC4)nc4nc[nH]c34)ccc21,57.3%
2,CCc1ccc(Nc2ncnc3c2cnn3-c2cccc(Br)c2)cc1,103%
3,COc1ccc(-c2nsc3c2NC(=O)CC3c2cccc(F)c2)cc1 (stereo not given),79.1%
4,O=C(OCc1ccc2c(Cl)cc(Cl)c(O)c2n1)c1cc2ccccc2[nH]1,-14.4% (active)
5,OC(c1cc(-c2ccc(C(F)(F)F)cc2)nc(-c2ccc(C(F)(F)F)cc2)c1)C1CCCCN1 (stereo not given),-55.5% (active)
6,COCCn1c(Nc2ccc(C(=O)NO)cc2)nc2ccccc21,80.7%
7,O=C(NC1CC1)c1ccc(-c2nc3ccc4[nH]ncc4c3c3c2CCCC3)cc1,4.47% (active)
8,[Ag].[Ag].[NH-]S(=O)(=O)c1ccc(N=Nc2cc(N=Nc3ccc(S([NH-])(=O)=O)cc3)c3c(NC(=O)C(Cl)Cl)cccc3c2OC(=O)C(Cl)Cl)cc1.[c-]1nccs1.[c-]1nccs1,76.3%
9,O=c1[nH]cnc2nc[nH]c12,123%
10,N#Cc1ccc(NC(=O)Nc2nc3ccc(OC(F)(F)F)cc3s2)cc1,-0.817% (active)
11,CC(=O)O[C@H]1[C@H](CC#CC#CC[C@@H]2C[C@]3(C)[C@H]4CC=C5[C@H]6[C@@H](C)[C@H](C)CC[C@]6(C(=O)NCCN(CCN)CCN)CC[C@@]5(C)[C@]4(C)CC[C@H]3C(C)(C)[C@H]2OC(C)=O)C[C@]2(C)[C@H]3CC=C4[C@H]5[C@@H](C)[C@H](C)CC[C@]5(C(=O)NCCN(CCN)CCN)CC[C@@]4(C)[C@]3(C)CC[C@H]2C1(C)C,70.6%
12,COc1ccc(Sc2[nH]c(C=O)c3ccccc23)cc1,54.4%
13,Nc1nonc1-c1nc2ccccc2n1Cc1ccc(F)cc1,53.6%
14,CCN(CC)Cc1cc(Nc2nc(NC3CCC(N(C)C)CC3)c3ccccc3n2)ccc1OC (stereo not given),73.4%
15,CCCCOc1ncnc2nc[nH]c12,100%
16,Cc1cc(C)c2c(n1)sc1c(Nc3ccc(O)cc3)ncnc12,82.5%
17,Cc1cc(NC(=O)C2c3ccccc3C(=O)N(CC(C)C)C2c2cccs2)no1 (stereo not given),67.7%
18,CC1CCN(Cc2ccc(NC(=O)c3cc4ccc5cccnc5c4[nH]3)cc2)CC1,33.7%
19,FC(F)(F)c1ccc(/C=N/Nc2nnc3n2N=C(c2ccc(Cl)cc2)CS3)cc1,8.3% (active)
20,C1=C\CCCCN2CC[C@H]3[C@H](CCCC/C=C\CCCN4C[C@@H](CCCCC/1)C[C@@H]3C4)C2,9.63% (active)

row,SMILES,growth
1,CN(C)c1ccc(C(c2ccccc2)c2ccc(N(C)C)cc2)cc1,98.8%
2,CCC1CCc2nc3sc(C(=O)Nc4cccc(F)c4)c(N)c3cc2C1 (stereo not given),79.5%
3,CN(C)c1ccc(N2Cc3ccccc3OC3=C2C(=O)c2c(O)ccc(O)c2C3=O)cn1,44.7%
4,Cc1n(Cc2ccc3ccccc3n2)cc[n+]1Cc1ccc2ccccc2c1,24.4%
5,CCOc1cccc(/C=N/NC(=O)Cc2ccc(Nc3ccnc(C(F)(F)F)c3)cc2)c1O,76.4%
6,O=[N+]([O-])c1cccc(N=C(Nc2cccc([N+](=O)[O-])c2)c2ccccc2)c1,97.9%
7,COCCOCCOCc1n(Cc2ccc3ccccc3n2)c2ccccc2[n+]1Cc1ccc2ccccc2c1,20.3%
8,COc1ccc(-c2nc(-c3cc(OC)cc(OC)c3)[nH]c2-c2ccc(OC)cc2)cc1,81.5%
9,COc1cc2c(cc1OCCCOc1cc3c(cc1OC)C(=O)N1CCC[C@H]1C=N3)C=CC(C)(C)O2,45.7%
10,O=C(Nc1cccc(Cl)c1)Nc1cc(C(F)(F)F)ccc1Cl,55.9%
11,CC1(C)C(N(O)C(=O)Nc2ccc(Cl)cc2)N(c2ccc(Cl)cc2)C(=O)N1CC(=O)N/N=C/C=C/c1ccc([N+](=O)[O-])o1 (stereo not given),-11.4% (active)
12,N#Cc1nc(-c2cccc(Br)c2)cc(-c2ccc(Nc3nc(N4CCCCC4)nc(N4CCCCC4)n3)cc2)c1N,6.14% (active)
13,COc1ccc(Br)c2ccccc12,112%
14,CN1CCN(Cc2ccc(NC(=O)c3cncc(C#Cc4ccc(N)nc4)c3)cc2C(F)(F)F)CC1,-21.9% (active)
15,N[C@@H](CO)C(=O)O,117%
16,CC(=O)[C@@]1(O)[C@H](C)C[C@H]2[C@@H]3C=C(C)C4=Cc5c(cnn5-c5ccccc5)C[C@]4(C)[C@H]3[C@@H](O)C[C@@]21C,5.32% (active)
17,CC(COC(=O)c1ccccc1)N1CC2CCC(C1)O2 (stereo not given),105%
18,CC(=O)c1c(C)nc(-c2cc(C)cc(Cl)c2)nc1-c1cccc(Oc2ccccc2)c1,59.8%
19,CCCCCCCCCCCC1=NC(C)(C)CN1C(C)(C)CO,81.2%
20,Fc1ccc2nc(-c3ccc(-c4noc(-c5ccc(Cl)cc5)n4)cc3)[nH]c2c1,108%

# — PubChem BioAssay (NCI)
